The source of these data is PubChem BioAssay (NCATS).

Assay [1] addresses Vitamin D3 receptor (Homo sapiens) (UniProt P11473). As to the kind of experiment: qHTS assay for small molecule antagonists of vitamin D receptor signaling (AID 588541; calls by dose curve;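 also: receptor activated by calcitriol during compound treatment; series mostly up to about 77 µM; % is scaled to controls: 0 for no effect and ±100 for the full control effect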). In a few lines: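 Antagonist-mode beta-lactamase reporter assay: HEK293T VDR-UAS-bla cells were exposed to titrated compound alongside 1-alpha,25-dihydroxyvitamin D3 at 3 nM final for 16 h. Values were normalized to the 50 nM agonist control and DMSO basal, with IC50 and efficacy from Hill equation fits.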

The target is the same in assay [2]. Nature of the assay: qHTS assay for small molecule agonists of vitamin D receptor signaling (AID 588543; calls by dose curve;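 also: 0% = DMSO basal and 100% = reference agonist control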). In a few lines: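 Measured: β-lactamase reporter activity (CCF4, 405 nm excitation, 460/530 nm emission) in HEK293T VDR-UAS-bla cells after 16 h compound exposure at 37 °C. Normalization against 50 nM 1α,25-dihydroxyvitamin D3 and DMSO; Hill-fit EC50.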
(In qHTS, concentration-response curves come from the screen itself.)

A short description of assay [3]: qHTS assay for small molecule agonists of retinoid X receptor alpha signaling (AID 588544; calls by dose curve). Particulars: HEK293T RXRa-UAS-bla, beta-lactamase reporter, 18 h; 530 nm emission.
Assay [4] addresses Retinoic acid receptor RXR-alpha (Homo sapiens) (UniProt P19793). The assay is described as above.
In assay [5] the target is Thyroid hormone receptor beta (Homo sapiens) (UniProt P10828). As to the kind of experiment: qHTS assay for small molecule agonists of thyroid hormone receptor beta signaling (AID 588545; calls by dose curve;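 also: 0% = DMSO only and 100% = 10 nM T3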). In short, it runs like this: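 TR-UAS-bla GripTite HEK 293 cells (2500/well, medium with 2% charcoal/dextran FBS) were treated in agonist mode for 18 h at 37 C, titrated. Beta-lactamase was read by CCF4 ratio after 2 h; normalized to 10 nM T3 (100%) and DMSO, Hill-fitted for EC50 and efficacy.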
Thyroid hormone receptor beta (Homo sapiens), sequence (P10828 whole entry, looked up): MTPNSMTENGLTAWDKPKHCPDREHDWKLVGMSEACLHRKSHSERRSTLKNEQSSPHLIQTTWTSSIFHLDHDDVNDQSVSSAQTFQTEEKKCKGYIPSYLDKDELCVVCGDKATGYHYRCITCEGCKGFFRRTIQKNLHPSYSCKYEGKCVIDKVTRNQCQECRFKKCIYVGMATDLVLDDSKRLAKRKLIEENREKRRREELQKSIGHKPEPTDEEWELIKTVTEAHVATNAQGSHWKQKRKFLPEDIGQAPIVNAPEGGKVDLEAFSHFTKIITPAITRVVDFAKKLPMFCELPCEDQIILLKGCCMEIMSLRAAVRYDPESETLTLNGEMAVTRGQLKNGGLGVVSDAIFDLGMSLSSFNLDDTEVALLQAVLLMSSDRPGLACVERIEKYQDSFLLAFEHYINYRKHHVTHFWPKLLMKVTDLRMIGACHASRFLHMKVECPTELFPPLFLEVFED

A short description of assay [6]: qHTS assay for small molecule antagonists of retinoid X receptor alpha signaling (AID 588546).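 Also: cells stimulated with 9-cis-retinoic acid as agonist; % is scaled to controls: 0 for no effect and ±100 for the full control effect.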 Conditions: HEK293T RXRa-UAS-bla, beta-lactamase ratio, antagonist mode; measured here: W530 green channel, cytotoxicity proxy. In a few lines:
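Beta-lactamase reporter inhibition, read as CCF4 fluorescence ratio (ex 405, em 460/530 nm) after 2 h at RT. HEK293T UAS-bla cells, 2500/well, were stimulated with 9-cis-RA at 500 or 100 nM final alongside test compound for 18 h at 37 C.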

For assay [7], the target named is Thyroid hormone receptor beta (Homo sapiens) (UniProt P10828). As to the kind of experiment: qHTS assay for small molecule antagonists of thyroid hormone receptor beta signaling (AID 588547; active = well fitted inhibition curve with a large enough effect in the signal ratio, with a control signal flat, not every such curve was filed as active; the % refers to the signal ratio;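 also: cells stimulated with 0.4 nM T3 agonist during compound exposure; series mostly up to about 77 µM; % is scaled to controls: 0 for no effect and ±100 for the full control effect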). Particulars: TR-UAS-bla HEK293, beta-lactamase ratio, antagonist mode, 18 h. In short, it runs like this:
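Inhibition of T3-driven (0.4nM final) beta-lactamase reporter activity was measured over 0.59 nM to 92 uM compound after 18 h at 37 C. The cells were GripTite HEK293 TR-UAS-bla in charcoal/dextran-stripped serum, with CCF4 ratio read-out and IC50 from Hill fits.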

The target of assay [8] is Voltage-gated inwardly rectifying potassium channel KCNH2 (Homo sapiens) (UniProt Q12809). Nature of the assay: qHTS Assay for Small Molecule Inhibitors of the Human hERG Channel Activity (AID 588834).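 Also: lower thallium flux fluorescence means stronger hERG block; nearly all actives have a fitted effect of over 50% in size.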 Also: potency is read from the fitted curve at half-maximal effect. In short, it runs like this: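 Blockade is seen as reduced FluxOR thallium-flux fluorescence in U2OS cells expressing hERG from a BacMam construct, in Opti-MEM with 2% FCS. Concentration-response data fitted to the Hill equation for AC50.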
Voltage-gated inwardly rectifying potassium channel KCNH2 (Homo sapiens), sequence (Q12809 whole entry, looked up): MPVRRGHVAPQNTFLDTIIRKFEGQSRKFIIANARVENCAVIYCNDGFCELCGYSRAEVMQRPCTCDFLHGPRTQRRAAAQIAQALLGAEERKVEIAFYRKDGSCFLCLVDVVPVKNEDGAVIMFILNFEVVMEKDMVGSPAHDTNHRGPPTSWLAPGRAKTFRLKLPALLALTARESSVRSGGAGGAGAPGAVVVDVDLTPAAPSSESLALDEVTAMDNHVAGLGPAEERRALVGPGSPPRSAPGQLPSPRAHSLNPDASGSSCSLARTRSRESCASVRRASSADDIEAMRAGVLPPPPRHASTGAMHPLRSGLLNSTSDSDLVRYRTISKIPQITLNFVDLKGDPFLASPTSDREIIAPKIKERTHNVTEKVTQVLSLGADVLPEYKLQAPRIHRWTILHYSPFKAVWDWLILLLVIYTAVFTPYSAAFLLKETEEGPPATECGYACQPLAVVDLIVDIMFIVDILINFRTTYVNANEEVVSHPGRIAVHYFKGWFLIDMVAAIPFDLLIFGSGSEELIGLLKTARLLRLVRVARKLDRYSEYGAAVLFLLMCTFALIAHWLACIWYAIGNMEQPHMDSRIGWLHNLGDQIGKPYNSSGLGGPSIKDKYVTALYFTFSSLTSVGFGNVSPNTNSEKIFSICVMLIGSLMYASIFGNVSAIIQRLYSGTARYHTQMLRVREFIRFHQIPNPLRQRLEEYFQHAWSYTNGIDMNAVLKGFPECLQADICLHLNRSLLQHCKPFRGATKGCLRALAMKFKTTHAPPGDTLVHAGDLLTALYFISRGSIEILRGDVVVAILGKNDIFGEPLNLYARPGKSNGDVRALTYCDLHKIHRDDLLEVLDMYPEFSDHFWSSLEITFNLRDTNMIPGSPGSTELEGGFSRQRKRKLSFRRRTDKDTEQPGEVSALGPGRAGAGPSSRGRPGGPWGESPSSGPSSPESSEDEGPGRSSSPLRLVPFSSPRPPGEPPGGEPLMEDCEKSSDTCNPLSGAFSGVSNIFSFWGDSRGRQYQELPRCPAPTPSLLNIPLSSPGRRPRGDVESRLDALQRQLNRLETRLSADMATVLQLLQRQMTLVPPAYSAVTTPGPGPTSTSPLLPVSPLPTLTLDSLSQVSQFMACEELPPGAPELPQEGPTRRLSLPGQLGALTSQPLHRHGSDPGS

Assay [9] deals with Peroxisome proliferator-activated receptor gamma (Homo sapiens) (UniProt P37231). As to the kind of experiment: qHTS assay for small molecule antagonists of peroxisome proliferator-activated receptor gamma signaling (AID 588537; active = well fitted inhibition curve with a large enough effect in the signal ratio, with a control signal flat, not every such curve was filed as active; the % refers to the signal ratio;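 also: reporter cells co-stimulated with 50 nM rosiglitazone agonist during compound treatment; % of control where 0% means no effect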). In short, it runs like this:
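Inhibitors of agonist-stimulated UAS-bla reporter activity were sought in HEK293 cells; rosiglitazone (50 nM) defined full signal and DMSO baseline. Curves fitted to Hill model gave IC50 and efficacy.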

Assay [10] has the same target. As to the kind of experiment: qHTS assay for small molecule agonists of peroxisome proliferator-activated receptor gamma signaling (AID 588536; active = well fitted curve in the direction sought with a large enough effect in the signal ratio, with a control signal flat, not every such curve was filed as active; the % refers to the signal ratio;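 also: 0% = DMSO basal wells and 100% = rosiglitazone at 2 µM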). In short, it runs like this: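 PPAR-gamma-UAS-bla HEK293 cells in medium with 1% charcoal/dextran-treated FBS were exposed to compounds for 16 h at 37 C. Beta-lactamase activity was read with CCF4 substrate (405 nm excitation, 460/530 nm emission).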

Values joined by “and” are separate entries in the source; they are usually repeats but may differ in a detail not shown here. Identical values can stand only once. Records with an inconclusive call do not appear. Where a structure was tested more than once in an assay, its records may differ in their call. Active and inactive are the calls of the source. Unless noted, calls follow the shape of the dose curve; as a rule, active = well fitted inhibition curve with a large enough effect; inconclusive = small, poorly fitted or top-dose-only effect; inactive = flat fitted curve, though single readings scatter.

Retinoic acid receptor RXR-alpha (Homo sapiens), sequence (P19793 whole entry, looked up): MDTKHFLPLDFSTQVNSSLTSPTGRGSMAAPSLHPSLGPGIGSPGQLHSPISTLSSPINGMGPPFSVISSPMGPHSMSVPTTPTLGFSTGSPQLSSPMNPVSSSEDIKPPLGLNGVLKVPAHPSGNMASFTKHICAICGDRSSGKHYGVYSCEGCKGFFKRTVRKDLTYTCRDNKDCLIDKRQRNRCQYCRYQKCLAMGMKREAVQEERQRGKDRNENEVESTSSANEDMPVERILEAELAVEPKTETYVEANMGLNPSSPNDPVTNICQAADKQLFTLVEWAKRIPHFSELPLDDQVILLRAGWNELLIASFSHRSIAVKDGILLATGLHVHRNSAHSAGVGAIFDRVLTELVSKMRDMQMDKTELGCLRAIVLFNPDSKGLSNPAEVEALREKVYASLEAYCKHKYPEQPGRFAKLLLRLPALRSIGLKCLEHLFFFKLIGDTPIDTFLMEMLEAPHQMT
Vitamin D3 receptor (Homo sapiens), sequence (P11473 whole entry, looked up): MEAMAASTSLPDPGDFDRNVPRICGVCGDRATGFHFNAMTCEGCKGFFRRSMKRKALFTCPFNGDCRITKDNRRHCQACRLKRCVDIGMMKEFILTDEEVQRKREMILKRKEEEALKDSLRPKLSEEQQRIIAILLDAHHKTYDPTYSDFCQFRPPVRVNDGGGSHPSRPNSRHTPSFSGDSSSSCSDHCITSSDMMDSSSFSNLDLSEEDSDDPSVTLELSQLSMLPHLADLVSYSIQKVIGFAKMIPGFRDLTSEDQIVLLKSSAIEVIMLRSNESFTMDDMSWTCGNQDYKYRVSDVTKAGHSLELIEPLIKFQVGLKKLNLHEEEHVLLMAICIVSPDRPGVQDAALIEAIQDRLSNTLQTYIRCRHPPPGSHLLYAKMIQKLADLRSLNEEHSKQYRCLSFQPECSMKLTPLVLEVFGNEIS
Peroxisome proliferator-activated receptor gamma (Homo sapiens), sequence (P37231 whole entry, looked up): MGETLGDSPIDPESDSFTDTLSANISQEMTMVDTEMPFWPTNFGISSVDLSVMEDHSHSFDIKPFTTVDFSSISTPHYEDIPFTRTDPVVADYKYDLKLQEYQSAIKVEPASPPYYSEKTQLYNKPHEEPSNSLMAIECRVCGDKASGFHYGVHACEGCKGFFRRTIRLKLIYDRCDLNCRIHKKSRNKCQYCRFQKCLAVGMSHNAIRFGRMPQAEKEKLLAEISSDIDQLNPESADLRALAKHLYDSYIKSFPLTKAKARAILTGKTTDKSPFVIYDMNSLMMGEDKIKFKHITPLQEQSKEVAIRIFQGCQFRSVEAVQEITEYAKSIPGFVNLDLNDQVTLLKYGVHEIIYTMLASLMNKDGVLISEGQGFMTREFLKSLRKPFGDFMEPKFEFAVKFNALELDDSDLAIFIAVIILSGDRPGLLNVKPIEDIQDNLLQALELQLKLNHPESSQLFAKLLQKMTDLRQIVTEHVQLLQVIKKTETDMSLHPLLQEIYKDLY

Consider `CCCCCCCC/C=C\CCCCCCCCN`, for which the Potency entry in assay [1] and in assay [8] was “inactive” throughout. Further, the result in assay [2], in assay [4] and in assay [5] was inactive. In addition, the max response in assay [3] was -3%; in [6] it was 0.483%. In addition, the activity change % (negative = inhibition) in [7] was -4.57% (inactive).

As for `CC(C)(C)CC(C)(C)c1ccc(O)c(-n2nc3ccccc3n2)c1`, the Potency entry in [9], in assay [1] and in assay [8] was “inactive” throughout. For the same molecule, the molecule was called inactive in assay [2] and in assay [5]. The activity change % (negative = inhibition) in assay [7] is -12.9% (inactive).

In the case of `CCCCCCCCOc1ccc(C(=O)c2ccccc2)c(O)c1`, the call in [10], in assay [2], in [4] and in [5] was inactive. The Potency result in assay [9], in assay [1] and in [8] was “inactive” each time. Besides, the max response in [3] is -1.02%; in [6] it was -13.7%. Moreover, the activity change % (negative = inhibition) in assay [7] is -1.54% (inactive).

As for `O=C(O)c1ccc(S(=O)(=O)N(Cl)Cl)cc1`, the result in assay [10], in assay [2], in assay [4] and in assay [5] was inactive. Further, the Potency result in assay [9] and in assay [8] was “inactive” each time. The max response in [3] is -8.23%; in assay [6], -4.72%. Further, the activity change % (negative = inhibition) in [7] is 9.05% (inactive).

As to `N/C(=N\N=C\c1ccc(Cl)cc1)N/N=C/c1ccc(Cl)cc1`, in assay [8], the Potency was 3.55 µM (active).

For `CCOc1ccccc1C(N)=O`, the outcome in [10], in assay [2] and in assay [4] was inactive. Besides, the Potency result in [9], in assay [1] and in [8] was “inactive” throughout. The max response in assay [3] was -15.7%; in assay [6] it was -1.33%. Besides, the activity change % (negative = inhibition) in assay [7] was 7.81% (inactive).

`CCCCOC(=O)CC(CC(=O)OCCCC)(OC(C)=O)C(=O)OCCCC`: the molecule was classed as inactive in assay [10], in assay [2], in assay [4] and in assay [5]. Moreover, the Potency result in [9] and in assay [1] was “inactive” throughout. In addition, the figures for the max response in assay [3] and in assay [6] were 10.7% and -7.31%, respectively. For the same molecule, the activity change % (negative = inhibition) in assay [7] was 12.8% (inactive).

Take `O=C1C(CCS(=O)c2ccccc2)C(=O)N(c2ccccc2)N1c1ccccc1` (configuration not stated): the Potency entry in assay [8] is “inactive”.

On to `CC(C)(C)NC[C@H](O)COc1nsnc1N1CCOCC1`, for which the Potency result in assay [8] was “inactive”.

For the molecule `Cl/C(=C\n1cncn1)c1ccc(Cl)cc1Cl`, the Potency result in assay [8] was “inactive”.

Take `NC(=O)c1ccccc1O`: the result in assay [10], in assay [2], in assay [4] and in assay [5] was inactive. The Potency result in assay [1] and in assay [8] was “inactive” throughout. In addition, the max response is -2.87% in [3] and -19% in assay [6]. In addition, in assay [7], the activity change % (negative = inhibition) was -15.4% (inactive).

With `NC(N)=NN=C(/C=C/c1ccc([N+](=O)[O-])o1)/C=C/c1ccc([N+](=O)[O-])o1`, the Potency in assay [8] was 0.0891 µM (active).

Consider `CC1(COc2ccc(CC3SC(=O)NC3=O)cc2)CCCCC1` (configuration not stated), for which the outcome in assay [5] was inactive. For the same molecule, the max response in assay [6] stood at 20.2%. Besides, the activity change % (negative = inhibition) in [7] is -31.9% (inactive).

`CNCCCCOc1ccccc1Cc1ccccc1`: in [8], the Potency was 6.31 µM (active).

As to `Cc1ccc2c(Br)cc(Br)c(O)c2n1`, the Potency result in [8] is “inactive”.

Take `CCCCCCCCCCCCCC(=O)OC(C)C`: the molecule was classed as inactive in assay [10], in assay [2], in assay [4] and in [5]. Besides, the Potency entry in assay [9], in assay [1] and in assay [8] was “inactive” each time. Moreover, the max response was -13.5% in [3] and -10.1% in assay [6].

As for `Oc1ccc(Cl)cc1Cc1cc(Cl)ccc1O`, the Potency result in [1] is “inactive”. Besides, the molecule was classed as inactive in [2], in [4] and in assay [5]. Besides, the max response in [3] was -27.5% and -0.357%. Also, the Potency in [8] was 28.2 µM (active).

Turning to `C#C[C@]1(O)CC[C@H]2[C@@H]3[C@H](C)CC4=C(CCC(=O)C4)[C@H]3CC[C@@]21C`, the Potency entry in assay [8] is “inactive”.

As to `C#C[C@]1(O)CC[C@H]2[C@@H]3CCC4=CC(=O)CC[C@@H]4[C@H]3CC[C@@]21CC`, in [8], the Potency result was “inactive”.

On to `CCc1nn(CCCN2CCN(c3cccc(Cl)c3)CC2)c(=O)n1CCOc1ccccc1`, for which the Potency in assay [8] is 1 µM (active).

With `CC1CCc2c(N3CCC(O)CC3)c(F)cc3c(=O)c(C(=O)O)cn1c23` (configuration not stated), in [8], the Potency result was “inactive”.

Regarding `CCCCCCCCCCCCSCCOCCO`, in [8], the Potency result was “inactive”.

For the molecule `CCc1ccc(C(=O)C(C)CN2CCCCC2)cc1` (configuration not stated), the Potency entry in [8] was “inactive”.

As for `CCOC(=O)C(C#N)=C(c1ccccc1)c1ccccc1`, the Potency result in assay [8] is “inactive”.

As for `O=C1OC(CN2CCOCC2)CN1/N=C/c1ccc([N+](=O)[O-])o1` (configuration not stated), the Potency result in [8] is “inactive”.

Turning to `Cc1nc(-c2ccc(Cl)cc2)oc1COC(C)(C)C(=O)O`, the Potency result in assay [8] was “inactive”.

As to `O=C(NCCc1c[nH]c2ccccc12)c1cccnc1`, the Potency result in [8] was “inactive”.

For `COc1cc(C(=S)N2CCOCC2)ccc1O`, the Potency result in [8] is “inactive”.

For the molecule `CC(CNC1CCCCC1)OC(=O)c1ccccc1` (configuration not stated), the Potency result in [8] was “inactive”.

As for `NS(=O)(=O)Cc1noc2ccccc12`, the Potency entry in assay [8] is “inactive”.

As to `CCc1oc2ccccc2c1C(=O)c1cc(Br)c(O)c(Br)c1`, in assay [8], the Potency entry was “inactive”.

With `NCc1ccccc1Sc1ccccc1CO`, the Potency entry in assay [8] was “inactive”.

Turning to `CCOCCn1c(N2CCCN(C)CC2)nc2ccccc21`, the Potency in assay [8] is 1 µM (active).

In the case of `CC(=O)O[C@]1(C(C)=O)CC[C@H]2[C@@H]3C=C(C)C4=CC(=O)CC[C@]4(C)[C@H]3CC[C@@]21C`, the Potency entry in [8] is “inactive”.

Turning to `CCC(C(=O)OCCOCCN(CC)CC)c1ccccc1` (configuration not stated), in assay [8], the Potency result is “inactive”.

As for `CC(C)[C@@H]1CC[C@@H](C)CC1=O`, the Potency entry in assay [8] is “inactive”.

Regarding `O=C(O)CCc1nc2ccccc2[nH]1`, in assay [8], the Potency entry is “inactive”.

On to `COc1cc(C(=O)NCc2ccc(OCCN(C)C)cc2)cc(OC)c1OC`, for which the Potency entry in [8] is “inactive”.

Take `CC(=O)Nc1ccc(CC(=O)O)cc1`: the Potency result in [8] was “inactive”.

Take `CC(=O)OC[C@H]1O[C@@H](n2ncc(=O)[nH]c2=O)[C@H](OC(C)=O)[C@@H]1OC(C)=O`: the Potency entry in assay [8] was “inactive”.

As to `O=C(Nc1cccc(C2=NCCN2)c1)Nc1cccc(C2=NCCN2)c1`, the Potency entry in [8] was “inactive”.

`COC(=O)C(c1ccccc1Cl)N1CCc2sccc2C1` (configuration not stated): the Potency entry in assay [8] was “inactive”.

For the molecule `C[C@@H](O)[C@H]1C(=O)N2C(C(=O)O)=C([C@H]3CCCO3)S[C@H]12`, the Potency entry in assay [8] was “inactive”.

Turning to `CC(=O)O[C@H]1C[C@@H]2CC[C@@H]3[C@H](CC[C@@]4(C)[C@H]3C[C@H]([N+]3(C)CCCCC3)[C@@H]4OC(C)=O)[C@@]2(C)C[C@@H]1N1CCCCC1`, in assay [8], the Potency result was “inactive”.

`COc1ccc2c(c1)c1c3n2CCN(C)C3=NCC1`: the Potency in [8] was 3.98 µM (active).

As for `N=C(N)N1CCc2ccccc2C1`, the Potency entry in assay [8] was “inactive”.

With `C[C@H]1O[C@@H](O[C@H]2CC[C@@]3(C)[C@H](CC[C@@H]4[C@@H]3C[C@@H](O)[C@]3(C)[C@@H](C5=CC(=O)OC5)CC[C@]43O)C2)C[C@H](O)[C@@H]1O[C@H]1C[C@H](O)[C@H](O[C@H]2C[C@H](O)[C@H](O[C@@H]3O[C@H](CO)[C@@H](O)[C@H](O)[C@H]3O)[C@@H](C)O2)[C@@H](C)O1`, the Potency result in [8] is “inactive”.

As for `NCCNC(=O)c1ccc(Cl)cn1`, the Potency entry in assay [8] is “inactive”.

For the molecule `COc1cc(C)nc(-n2nc(C)cc2OC)n1`, the Potency result in assay [8] was “inactive”.

With `CCCCNc1ccc(C(=O)OCCOCCOCCOCCOCCOCCOCCOCCOCCOC)cc1`, in assay [8], the Potency entry was “inactive”.

On to `CC(=O)Nc1ncc([N+](=O)[O-])s1`, for which, in assay [8], the Potency result was “inactive”.

`CCN(CC)CCNC(=O)COc1ccc(OC)cc1`: the Potency entry in assay [8] is “inactive”.

For `NC(=O)C1(N2CCCCC2)CCN(CCCC(=O)c2ccc(F)cc2)CC1`, the Potency in assay [8] is 3.55 µM (active).

For the molecule `CCOc1cc(OCC)c(C(=O)CCC(=O)O)cc1OCC`, the Potency result in assay [8] was “inactive”.
